Experiment [1] in a line: Quantitative High-Throughput drug screen in 47 multiple myeloma cell lines against the NCATS MIPE library collection: KHM11_PLB cell viability assay (AID 1918962). Note: nearly all actives have a fitted effect of over 35% in size. The method, boiled down:
(§1)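 Luminescent ATP measurement with CellTiter-Glo gives viability, scaled between DMSO-only wells (100%) and media-only wells (0%). Cells, 500 per well, faced library compounds for 48 hours at 37C.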

Experiment [2] is described as follows: Quantitative High-Throughput drug screen in 47 multiple myeloma cell lines against the NCATS MIPE library collection: JIM3_ECACC cell viability assay (AID 1918963; note: nearly all actives have a fitted effect of over 35% in size). The method, boiled down:
as §1

Experiment [3] is described as follows: Quantitative High-Throughput drug screen in 47 multiple myeloma cell lines against the NCATS MIPE library collection: JIM1_ECACC cell viability assay (AID 1918964). The method, boiled down:
(§2)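 Relative luminescence from CellTiter-Glo served as the viability signal, referenced to DMSO-treated (100%) and cell-free medium (0%) controls. Treatment lasted 48 hours at 37C with 500 cells per well.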

Experiment [4] is described as follows: Quantitative High-Throughput drug screen in 47 multiple myeloma cell lines against the NCATS MIPE library collection: INA6_PLB cell viability assay (AID 1918965; note: nearly all actives have a fitted effect of over 55% in size). The method, boiled down: (§3)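 Steps: seed 500 cells per well; pin-transfer MIPE 4.0 library; incubate 48 h at 37C, 5% CO2, humidified; add CellTiter-Glo, 5 min room temperature; read luminescence.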

A short description of experiment [5]: Quantitative High-Throughput drug screen in 47 multiple myeloma cell lines against the NCATS MIPE library collection: JJN3_DSMZ cell viability assay (AID 1918966; note: nearly all actives have a fitted effect of over 50% in size). The method, boiled down:
as §2

Experiment [6] in a line: Quantitative High-Throughput drug screen in 47 multiple myeloma cell lines against the NCATS MIPE library collection: H1112_PLB cell viability assay (AID 1918967; note: nearly all actives have a fitted effect of over 30% in size). The method in brief:
as §2

The nature of experiment [7]: Quantitative High-Throughput drug screen in 47 multiple myeloma cell lines against the NCATS MIPE library collection: Karpas25_ECACC cell viability assay (AID 1918968; note: nearly all actives have a fitted effect of over 35% in size). The method, boiled down: as §2
Experiment [8] in a line: Quantitative High-Throughput drug screen in 47 multiple myeloma cell lines against the NCATS MIPE library collection: KMS27_JCRB cell viability assay (AID 1918970). Note: nearly all actives have a fitted effect of over 30% in size. The following applies: KMS27 myeloma cells, CellTiter-Glo ATP viability, 48 h; viability (% of DMSO): at 45.8 µM (top of the series). The method in brief: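 ATP-based viability (CellTiter-Glo luminescence) is measured in cells treated 48 h with approved and investigational drugs at 37 °C. Controls are DMSO-only wells for full viability and media-only wells for none.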

The nature of experiment [9]: Quantitative High-Throughput drug screen in 47 multiple myeloma cell lines against the NCATS MIPE library collection: KMS12BM_JCRB cell viability assay (AID 1918971). Note: nearly all actives have a fitted effect of over 35% in size. The method in brief:
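We plated 500 myeloma cells per well, pinned in MIPE 4.0 compounds, and incubated for 48 hours at 37C. ATP was then quantified with CellTiter-Glo, with DMSO and media-only wells defining 100% and 0%.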

Experiment [10] in a line: Quantitative High-Throughput drug screen in 47 multiple myeloma cell lines against the NCATS MIPE library collection: KMS12PE_JCRB cell viability assay (AID 1918972). Note: nearly all actives have a fitted effect of over 30% in size. The method, boiled down: as §3

Inconclusive results are not listed. Calls of active or inactive are those of the source. Calls come from the whole dose curve; as a rule, active = well fitted curve in the direction sought with a large enough effect; inconclusive = small, poorly fitted or top-dose-only effect, or another doubt; inactive = no such curve, though single readings can be large; an effect the other way counts as inactive or inconclusive.
Potency is the fitted concentration of half-maximal effect.

With `CC[C@H](NC(=O)[C@H](C)NC)C(=O)N1C[C@@H](O)C[C@H]1Cc1c(-c2[nH]c3cc(F)ccc3c2C[C@H]2C[C@H](O)CN2C(=O)[C@H](CC)NC(=O)[C@H](C)NC)[nH]c2cc(F)ccc12`, the Potency entry in experiment [1], in [5] and in experiment [9] was “inactive” in each case. In addition, the Potency in experiment [2] is 1.48 µM (active); in [3], 2.09 µM (active); in experiment [4], 11.8 µM (active); in experiment [6], 11.8 µM (active); in [7], 16.6 µM (active); in experiment [8], 0.935 µM (active). In experiment [10], the Potency was 11.8 µM (active).

Regarding `CCn1c(-c2nonc2N)nc2cncc(CNC3CCNCC3)c21`, the Potency was 2.64 µM (active) in [1]; 2.96 µM (active) in [2]; 5.9 µM (active) in experiment [4]; 5.26 µM (active) in experiment [5]; 5.26 µM (active) in experiment [6]; 8.33 µM (active) in [7]. The Potency in [8] was 2.09 µM (active); in experiment [10], 1.05 µM (active). For the same compound, the Potency result in [9] was “inactive”.

Consider `CC(NCCc1ccc(O)cc1)C(O)c1ccc(O)cc1` (stereo not given), for which the Potency entry in experiment [1], in [2], in experiment [3], in experiment [4], in experiment [5] and in [6] was “inactive” throughout. Moreover, the Potency entry in experiment [8], in experiment [9] and in experiment [10] was “inactive” throughout.

As for `CCc1cc(-c2n[nH]c(C)c2-c2ccc3c(c2)OCCO3)c(O)cc1O`, the Potency in experiment [1] is 4.69 µM (active); in [2] it was 8.33 µM (active); in [3], 5.9 µM (active); in [4], 4.69 µM (active); in experiment [5] it was 4.18 µM (active); in experiment [6], 8.33 µM (active). Also, the Potency in [7] is 7.43 µM (active); in experiment [8], 5.9 µM (active); in experiment [9] it was 5.26 µM (active); in experiment [10], 5.26 µM (active).

On to `CN1CCN(c2cccc(Nc3nc4c(-c5ccc(S(C)(=O)=O)cc5)cccn4n3)c2)CC1`, for which the Potency in experiment [1] is 2.35 µM (active); in experiment [2] it was 2.96 µM (active); in [3], 0.662 µM (active); in experiment [4], 0.59 µM (active); in [6] it was 2.35 µM (active); in experiment [8], 1.32 µM (active). Besides, the Potency is 9.35 µM (active) in [9] and 0.833 µM (active) in experiment [10]. In experiment [7], the Potency entry was “inactive”.

As to `COc1ccc(C=CC(=O)Nc2ccccc2C(=O)O)cc1OC`, the Potency result in experiment [1], in experiment [2], in experiment [3], in [6], in [7] and in experiment [8] was “inactive” throughout. Further, the Potency entry in experiment [10] was “inactive”. In addition, the Potency in experiment [4] is 0.0019 µM (active).

`CC(=O)OCC(=O)[C@@]12OC(C)(C)O[C@H]1C[C@H]1[C@@H]3C[C@H](F)C4=CC(=O)C=C[C@]4(C)[C@@]3(F)[C@@H](O)C[C@@]12C`: the Potency entry in [1], in experiment [2], in [3], in [6], in experiment [8] and in experiment [10] was “inactive” each time.

Regarding `CC1CNc2c(cccc2S(=O)(=O)N[C@@H](CCCN=C(N)N)C(=O)N2CC[C@@H](C)C[C@@H]2C(=O)O)C1` (stereo not given in full), the Potency result in experiment [1], in [2], in experiment [4], in [5], in experiment [6] and in [7] was “inactive” in each case. Besides, in experiment [8], the Potency was 14.8 µM (active).

With `C=CCc1cccc(C=NNC(=O)CN2CCN(Cc3ccccc3)CC2)c1O`, the Potency is 20.9 µM (active) in experiment [1]; 23.5 µM (active) in [2]; 5.26 µM (active) in experiment [3]; 14.8 µM (active) in [4]; 18.7 µM (active) in experiment [7]; 5.26 µM (active) in [8]. For the same compound, in experiment [10], the Potency is 4.18 µM (active).

As to `CC1(C)C(N(O)C(=O)Nc2ccc(Cl)cc2)N(c2ccc(Cl)cc2)C(=O)N1CC(=O)NN=CC=Cc1ccc([N+](=O)[O-])o1` (stereo not given), the Potency in [1] is 11.8 µM (active); in experiment [2] it was 14.8 µM (active); in [4] it was 7.43 µM (active); in experiment [5], 4.18 µM (active); in [6], 9.35 µM (active); in experiment [7] it was 8.33 µM (active). Also, in experiment [9], the Potency is 8.33 µM (active). Besides, the Potency entry in [8] and in [10] was “inactive” throughout.

Regarding `NS(=O)(=O)c1cc(Cl)c(Cl)c(S(N)(=O)=O)c1`, the Potency result in experiment [1], in [2], in experiment [3], in experiment [4], in experiment [5] and in [6] was “inactive” in each case. The Potency entry in experiment [7], in experiment [8] and in experiment [10] was “inactive” throughout.

`Cc1cnc(Nc2cccc(CN3CCOCC3)c2)nc1Nc1cccc(S(=O)(=O)NC(C)(C)C)c1`: the Potency was 13.2 µM (active) in experiment [1]; 2.96 µM (active) in experiment [2]; 0.469 µM (active) in experiment [4]; 5.9 µM (active) in experiment [5]; 13.2 µM (active) in experiment [6]; 3.72 µM (active) in experiment [7]. Further, in [9], the Potency is 5.26 µM (active).

With `C[C@@H]1CC=CC=CC=CC=C[C@@H](O[C@@H]2O[C@H](C)[C@@H](O)[C@H](N)[C@H]2O)C[C@@H]2O[C@](O)(C[C@@H](O)C[C@@H]3O[C@@H]3C=CC(=O)O1)C[C@H](O)[C@@H]2C(=O)O`, the Potency in experiment [1] was 13.2 µM (active); in [2] it was 5.9 µM (active); in [4] it was 18.7 µM (active); in [6], 16.6 µM (active); in [7] it was 20.9 µM (active); in [9] it was 10.5 µM (active). Further, the Potency entry in experiment [3] and in experiment [10] was “inactive” in each case.

In the case of `COC(=O)Nc1ccc(-c2nc(N3CCOCC3)c3cnn(C4CCN(C(=O)OC)CC4)c3n2)cc1`, the Potency in experiment [1] was 0.0833 µM (active); in [2], 0.264 µM (active); in experiment [4] it was 0.0935 µM (active); in experiment [5], 0.935 µM (active); in experiment [6], 0.0662 µM (active); in experiment [7] it was 0.0187 µM (active). The Potency in experiment [8] is 0.0833 µM (active); in [9] it was 0.935 µM (active); in [10] it was 1.66 µM (active).

Regarding `N#CC(c1ccnc(NCCc2cccnc2)n1)c1nc2ccccc2s1` (stereo not given), the Potency in experiment [1] was 11.8 µM (active); in [2], 16.6 µM (active); in experiment [4] it was 3.72 µM (active); in experiment [5] it was 10.5 µM (active); in [6], 18.7 µM (active); in experiment [7], 7.43 µM (active). Also, the Potency is 7.43 µM (active) in experiment [8] and 4.18 µM (active) in experiment [10].

(Values after PubChem BioAssay (NCATS).)
